# Most compounds without a hit are left out; they make up all but 3.1% or so of the library.
# PLK1 PBD block: PLK1 (human) polo-box domain binding inhibition | P53350 | Plk1 PBD binding of FITC phosphopeptide, fluorescence polarization | Potency, µM, for the others: max response, negative = inhibition, usual class: inhibitors | 360,000 tested, 2.8% active | AID 720504; further: series mostly up to about 57 µM; on the % scale 0 is the no-effect control and ±100 the full control effect; nearly all actives have a fitted effect of over 65% in size
# Pin1 inhibitor: blocks the human prolyl isomerase Pin1; Q13526; Pin1 FP peptide displacement, HiFluor488, 10 min; Potency, µM (titrated, usually from 115 µM), for the others: at the top dose activity, negative = inhibition, usual class: inhibitors; 390,000 tested, 0.009% active; AID 504891; active means well fitted inhibition curve with a large enough effect in the polarisation, with a control signal flat, not every such curve was filed as active; inconclusive means small, poorly fitted or top-dose-only effect, or effect the other way, or a change in a side signal; inactive means no such curve, though single readings can be large or run the other way; the % refers to the polarisation; further: on the % scale 0 is the no-effect control and ±100 the full control effect
# Tb PFK inh: inhibitors of T. brucei phosphofructokinase; AID 485367; 330,000 tested, 0.17% active; Potency, µM (titrated, usually from 57.5 µM), inactives show at the top dose activity, negative = inhibition, actives largely listed as inhibitors; O15648; T. brucei PFK, ADP-Glo luminescence;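 further: 0% = uninhibited 1x PFK enzyme wells and -100% = no-enzyme wells; nearly all actives have a fitted effect of over 60% in size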
#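 Luminescent ADP detection (ADP-Glo, two-step: ATP depletion then ADP-to-ATP conversion for luciferase) reported PFK activity after 45 min room-temperature reaction of 1.25 nM enzyme with 0.5 mM F6P and 0.1 mM ATP at pH 8.0.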
# VDR inh: inhibitors of human vitamin D receptor; VDR-SRC2-3 peptide fluorescence polarization, 2 h; 400,000 tested, 0.93% active; P11473; AID 504847; Potency, µM, for the others: max response, negative = inhibition, usual class: inhibitors; further: on the % scale 0 is the no-effect control and ±100 the full control effect
#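 The screen uses fluorescence polarization to detect compounds that interfere with recruitment of the SRC2-3 coactivator peptide to VDR; plates are read after 2 h at room temperature.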
# ASM inhibitor: inhibitors of human secretory acid sphingomyelinase; P17405; placental ASM, HMU-PC fluorogenic substrate, 60 min; Potency, µM (highest dose often 57.5 µM), for the others: top-dose activity change, negative = inhibition, usual class: inhibitors; 340,000 tested, 0.006% active; AID 504937
# Target sequence (P17405 47-631 limits assumed): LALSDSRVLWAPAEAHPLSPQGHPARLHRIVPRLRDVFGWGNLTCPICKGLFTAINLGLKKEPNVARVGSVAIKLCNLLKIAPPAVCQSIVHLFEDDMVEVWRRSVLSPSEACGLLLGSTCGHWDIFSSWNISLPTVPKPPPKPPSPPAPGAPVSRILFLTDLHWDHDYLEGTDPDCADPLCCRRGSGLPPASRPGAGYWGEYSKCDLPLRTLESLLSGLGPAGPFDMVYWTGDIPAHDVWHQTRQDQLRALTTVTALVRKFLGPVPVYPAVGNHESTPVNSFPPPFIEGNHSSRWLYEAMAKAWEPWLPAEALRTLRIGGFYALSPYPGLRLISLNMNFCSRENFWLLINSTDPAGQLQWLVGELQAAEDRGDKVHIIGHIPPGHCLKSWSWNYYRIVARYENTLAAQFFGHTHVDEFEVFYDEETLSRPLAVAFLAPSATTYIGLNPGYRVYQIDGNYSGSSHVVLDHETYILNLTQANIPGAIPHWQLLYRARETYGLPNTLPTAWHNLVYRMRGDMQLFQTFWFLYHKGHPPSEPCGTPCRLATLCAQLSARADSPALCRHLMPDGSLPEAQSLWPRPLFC
#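 Human placenta-derived ASM enzyme was preincubated with compound for 10 minutes at room temperature, then given fluorogenic substrate HMU-PC0 (9 uM final) for 60 minutes at 37 °C; a pH 10 stop preceded fluorescence reading at Ex 386/Em 447 nm.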
# TDP1 block: blocks human tyrosyl-DNA phosphodiesterase 1. Q9NUW8. recombinant TDP1, AlphaScreen DNA substrate cleavage. Potency, µM (highest dose often 130 µM), inactives show at the highest dose activity change, negative = inhibition, most hits filed as inhibitors. 350,000 tested, 0.28% active. AID 485290; further: on the % scale 0 is the no-effect control and ±100 the full control effect; nearly all actives have a fitted effect of over 40% in size
#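 Enzyme-compound mixtures sat 15 min at room temperature, followed by a 5 min reaction with 15 nM final substrate and 10 min with AlphaScreen beads. Recombinant human Tdp1 was used at 1 nM final.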
# * = called active by the depositor; i = inactive; u = inconclusive; x = not tested or not shown; ! = not confirmed by another sample; [ ] = dose if it differs, or a comment. Unless noted, the call rests on the fitted dose curve; in most records, active means well fitted curve in the direction sought with a large enough effect; inconclusive means small, poorly fitted or top-dose-only effect, or another doubt; inactive means no such curve, though single readings can be large; an effect the other way counts as inactive or inconclusive. Potency means the concentration at half of the fitted maximal effect.
SMILES,PLK1 PBD block,Pin1 inhibitor,Tb PFK inh,VDR inh,ASM inhibitor,TDP1 block
CCSc1nnc(-c2ccncc2)o1,1%,-1%,1%,11%,-3%,0%
CCOC(=O)c1c(N)ssc1=S,6.7µM*,0%,u,-26%,-1%,4%
O=C(CSc1ccccn1)N1CCN(c2ccc(Cl)cc2)CC1,24µM*,1%,-1%,-21%,-1%,6%
COc1cc(/C=C2\CC/C(=C\c3cc(OC)c(OC)c(OC)c3)C2=O)cc(OC)c1OC,2%,u,-5%,-2%,-13%,6%
CCN(CC)CCNC(=O)c1c(C)[nH]c(/C=C2\C(=O)Nc3ccc(F)cc32)c1C,x,x,x,3%,x,11%
O=C(Nc1ccc(Br)cc1)N1CCCCCCC1,-18%,-1%,-2%,8%,4%,4%
COc1ccc(-c2nnc(NC(=O)c3ccco3)s2)cc1,-12%,u,2%,15%,-5%,40µM*
CCCN1CNc2c(c(=O)[nH]c(=S)n2CCc2ccccc2OC)C1,x,1%,x,-4%,x,1%
Cc1ccc(S(=O)(=O)c2nc(C)oc2N2CCOCC2)cc1,21µM*,-6%,5%,-17%,0%,0%
NC(=O)c1cc(S(=O)(=O)N2CCOCC2)ccc1Sc1ccccc1N,15µM*,-1%,-10%,-18%,5%,0%
NC(=O)c1oc2ccccc2c1NC(=O)c1nc2ccccc2s1,-1%,60%,-16%,5%,4%,79µM*
O=C(Cn1cc(COc2ccccc2C(F)(F)F)nn1)c1ccc(O)cc1,21µM*,-1%,x,u,-3%,x
COc1ccc(NC(=S)NNc2ccc(S(=O)(=O)Nc3ccccc3C(=O)O)cc2[N+](=O)[O-])cc1,8.4µM*,-28%,u,-3%,-28%,x
CCOC(=O)c1sc(NC(=O)c2c(-c3ccccc3)c(-c3ccccc3)nn(C)c2=O)nc1C,x,0%,x,-2%,x,7%
CCCCCn1c(NC(=O)c2ccco2)c(S(=O)(=O)c2ccc(C)cc2)c2nc3ccccc3nc21,21µM*,32%,14%,u,i,4%
COc1ccc(CCn2c3c(c(=O)[nH]c2=S)CN(C)CN3)cc1OC,x,3%,x,-3%,x,0%
O=[N+]([O-])c1ccc(O)c2ncccc12,-13%,1%,2%,40µM*!,-11%,11%
Cc1ccccc1CN1C(=O)c2ccccc2Sc2ccc(C(=O)NCCc3ccccc3)cc21,x,47%,x,-1%,x,-5%
CC[C@H]1OC(=O)[C@H](C)C(=O)[C@H](C)[C@@H](OC2O[C@H](C)C[C@H](N(C)C)[C@@H]2O)[C@@](C)(OC)C[C@@H](C)C(=O)[C@@H](C)C2N(CCCCn3cnc(-c4cccnc4)c3)C(=O)O[C@@]21C (stereo partly drawn),x,x,x,-4%,x,x
COc1ccc(NC(=O)Cn2c(SCc3ccc(C)cc3)nc3cccnc32)c(OC)c1,x,1%,x,1%,x,2%
CCOC(=O)c1ccc(NC(=O)c2ccccc2[N+](=O)[O-])cc1,30µM*,4%,2%,u,-1%,4%
COc1ccc2nc(N3CCCC3)c(C#N)cc2c1,17µM*,x,1%,-21%,68%,x
Cc1ccc(S(=O)(=O)CCSc2cccc(C(=O)Nc3ccccc3C(=O)O)c2)cc1,1.7µM*,-6%,0%,79µM*,19%,6%
CCOc1ccccc1-c1nnc2n1N=C(c1c(OC)cccc1OC)CS2,x,-3%,x,x,x,11%
CCN(CC)C(=O)CSc1nc2c(sc(=S)n2-c2ccccc2)c(=O)n1Cc1ccco1,24µM*,0%,1%,40µM*,-3%,9%
SMILES,PLK1 PBD block,Pin1 inhibitor,Tb PFK inh,VDR inh,ASM inhibitor,TDP1 block
CCCCOc1cccc(C(=O)N(Cc2ccc(C)o2)c2ccccn2)c1,x,-8%,x,2%,x,5%
COc1ccccc1CCNC(=O)Cn1ccc2cc(S(=O)(=O)N3CCCCC3)ccc21,x,44%,x,4%,x,8%
Cc1cc(C)cc(OCC(=O)Nc2nc(-c3cccnc3)cs2)c1,12µM*,2%,-25%,u,-1%,1%
CCc1cccc(OCCCCNCCO)c1,27µM*,-1%,-3%,0%,1%,-4%
Cn1c(=O)c(NC2CCCCC2)c2c3c(cccc31)C(=O)c1ccccc1-2,u,u,-7%,0%,-13%,3%
O=C(Nc1nnc(-c2cccs2)o1)C1CC1,-7%,2%,1%,-12%,-3%,x
CCCn1c(SCC(=O)Nc2nnc(C)s2)nnc1-c1ccoc1C,27µM*,1%,-2%,u,-1%,12%
O=C(CNC(=O)C1CCCCC1)OCC(=O)c1ccc(C2CCCCC2)cc1,x,4%,x,-3%,x,0%
C=CC(=O)O,x,x,x,4%,x,-6%
CCN(CC)CCCNC(=O)CCC(=O)NNc1nc2ccccc2c2nc(C)nn12,-3%,5%,-15%,79µM*!,0%,5%
O=C(CCCN1C(=O)/C(=C\c2cccs2)SC1=S)Nc1ccc(O)cc1C(=O)O,-4%,3%,13%,-16%,8%,13%
CC(C)CC(C(=O)O)N1C(=O)C2C3CC(C2C1=O)C1C(c2ccccc2)c2sc(=O)[nH]c2SC31 (stereo not drawn),17µM*,-5%,2%,u,9%,3%
CC1(CCc2ccccc2)NC(=O)N(CC(=O)Nc2ccccc2)C1=O (stereo not drawn),6%,-3%,-1%,3%,-3%,x
COC(=O)/C=C1/SC(=NC(=O)c2ccc(Cl)cc2)NC1=O,34µM*,u,x,u,-15%,x
CCOc1ccc(N(CC)C(=O)c2nn(-c3ccc(OC)cc3)c(=O)c3c2c2ccccc2n3C)cc1,27µM*,1%,-4%,-7%,-8%,6%
Cc1ccc(-n2nnc(-c3nsc(NC(=O)c4ccccc4C)n3)c2C)cc1Cl,x,31%,x,2%,x,-5%
O=C(CSc1cccc2cccnc12)OCC(=O)c1ccccc1,21µM*,u,0%,20µM*,2%,6%
COc1ccc(/C=C2/CCc3ccccc3C2=O)cc1OC,-1%,6%,-15%,-17%,0%,3%
O=[N+]([O-])c1cc(S(=O)(=O)Nc2ccccc2)ccc1N1CCN(c2ccc(O)cc2)CC1,5%,-10%,-11%,-7%,-1%,-1%

# Screening data deposited in PubChem BioAssay by National Center for Advancing Translational Sciences (NCATS).
